# Screening data deposited in PubChem by several laboratories.
# A selection: hits, their analogues and other compounds. The true share with any hit is near 1.8%.
# ARNT TACC3 PPI: disruptors of human ARNT/TACC3 interaction | Q9Y6A5 | AlphaScreen His-ARNT PAS-B/GST-TACC3 binding, luminescence; TACC3 fragment carries E629A point mutation | inhibition, % at 9.99 µM | 390,000 tested, 0.66% active | AID 623870;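 active = mean inhibition of replicates at least 50% and at least half of replicates each reaching 50%; inconclusive = half or more replicates reach 50% but mean below 50%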;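 note: 0% = complete ARNT plus TACC3 wells and 100% = ARNT alone without TACC3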
# aDG glyco up: increases alpha dystroglycan glycosylation. 360,000 tested, 0.22% active. AID 624168. activation, % at 10 µM. Pro5-aDG cells, alpha-DG glycosylation AlphaScreen (IIH6); 0% Pro5, 100% B10-LARGE cell signal;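 active = activation of at least 8% versus controls, or a plate z-score of at least 8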;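 note: Pro5 are CHO cells carrying HIG-tagged alpha-DG that lacks glycosylation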
# Bfl-1 A1 inh: inhibitors of the anti-apoptotic protein A1, read as caspase activation; MEF A1-2A-BIM cells, Caspase-Glo 3/7 luminescence, 3 h; percent of clofoctol response, vehicle zero; caspase activation, % (no concentration beside the values); AID 2462; 330,000 tested, 0.066% active;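 active = over half of replicate activation scores above 10%, or exactly half above 10 with the replicate mean above 10; inconclusive = replicate mean below 10 yet half the replicates above 10; inactive = over half of replicates below 10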
# Mot1-301 SUMO: blocks SUMOylation pathway, rescuing yeast Mot1-301 growth. S. cerevisiae Mot1-301 growth rescue, ATP luminescence, 38.5C; percent above DMSO median, 100 means doubled. growth rescue, % at 18.8 µM. 320,000 tested, 1% active;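 active = every valid replicate shows activation above 250% relative to neutral control wells; inactive = the rest, any valid replicate at or below 250%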;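 note: OY570 slx delta 5 strain wells were the positive control but not used for scaling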
# AI-2 QS mod: modulates the Vibrio harveyi AI-2 quorum sensing system. Vibrio harveyi JMH597 AI-2 luminescence/OD600 ratio, 9 h; hits give low values; strain lacks LuxN and CqsS sensors; 0 = neutral-control median. activity change, % at 7.5 µM. 300,000 tested, 0.4% active; in the data active = activity change below about -75%, passing the limit was not always enough; inconclusive = no clear call, values can overlap the other calls;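 note: luminescence divided by OD600 gain over 9 h not by final OD600 alone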
# aDG glyco conf: confirmation of alpha dystroglycan glycosylation activators. AID 651671. 600 tested, 17% active. Pro5-aDG cells, alpha-DG glycosylation, IIH6 AlphaLISA; scaled to LARGE-overexpressing B10 cells as 100%. activation, % at 10 µM (by protocol). shares compounds with aDG glyco up;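 active = activation of at least 7% in one or more replicates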;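 note: cells exposed to compound for two days before detection; 0% = DMSO-treated Pro5 cells and 100% = DMSO-treated B10-LARGE cells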
# * = called active by the depositor; u = inconclusive; x = no result given.
SMILES,ARNT TACC3 PPI,aDG glyco up,Bfl-1 A1 inh,Mot1-301 SUMO,AI-2 QS mod,aDG glyco conf
Cn1c(=O)[nH]c(=O)c2c1nc(CN1CCOCC1)n2CCCc1ccccc1,1,0,0,1,18,x
Cc1cccc(NC(=O)Cn2cc([N+](=O)[O-])cn2)n1,-3,0,-1,-13,29,x
Cc1cncn1CCc1nc2c3ccccc3nc(SCC(=O)Nc3cccc(Cl)c3)n2n1,6,8.7*,1,-5,8,5.3*
O=C(CSc1nnc(NC(=O)c2ccco2)s1)Nc1ccccc1Br,15,2.2*,0,3,11,0
CCOC(=O)c1cc(C)n(Cc2ccc(OCC)c(OC)c2)c1C,8,0,0,10,19,x
Cc1ccc(N(CC(=O)NC(C)c2ccccc2)S(=O)(=O)c2c(C)noc2C)cc1 (stereo not given),-3,0,-1,0,x,x
CC(=O)c1ccc(NC(=O)C2CCCC2)cc1,19,2.1*,0,-11,4,-1
Clc1cccc(-c2nc3c4ccccc4ccn3c2CC2CCCCC2)c1,x,11*,x,x,x,2
CCNC(=O)c1cc2c(c(-c3cccc(-c4cccc(F)c4)c3)n1)[C@@H](CCO)N([S@](=O)C(C)(C)C)C2,7,x,x,x,x,x
COc1ccc(C2Nc3ccccc3NC3=C2C(=O)CC(C)(C)C3)cc1OC (stereo not given),-3,0,1,4,-3,x
COc1ccc2c(c1)c(=O)oc1c(C)c(OCc3ccc(C(=O)O)cc3)ccc12,-4,0,1,14,16,x
CCn1c(SCC(=O)Nc2cc(C(C)(C)C)nn2-c2ccccc2)nnc1-c1cccs1,x,1,0,-1,9,x
O=S(=O)(c1ccc2nc(N3CCN(c4ccccc4)CC3)ccc2c1)N1CCCCC1,1,0,0,62,21,x
Cc1cc2ccccc2n1CCNC(=O)C1CC1,6,7.8*,0,-3,26,0
O=C(Cn1cnc2ccccc2c1=O)c1ccc(Cl)cc1,x,0,x,x,-31,x
COc1ccc(C(=O)/C=C/Nc2cc(C)on2)c(OC)c1,1,0,2,-2,16,x
COc1ccc(-c2cc(-c3ccc(F)cc3)nc(N3CCN(C)CC3)n2)cc1,-10,15*,0,14,-1,0
Cc1ccc(CNC(=O)CN(C(=O)C2(C)CC(=O)N=C3C=CC=CN32)c2cccc(C)c2C)cc1 (stereo not given),x,2.6*,0,7,9,1
Cc1c(/C=N/Nc2ccc(F)cc2)c(O)n(C)c(=O)c1C#N,x,0,-1,227,4,x
O=C(Nc1ccnn1C1CCN(Cc2cccc(OCCO)c2)CC1)C1CC1,-1,6.0*,1,-5,26,-1
Nc1nnc(-c2ccc([N+](=O)[O-])o2)s1,-22,7.9*,x,x,x,4.0*
Oc1ccc(C[C@H]2CNC(=S)N2CC2CCCN2C[C@H](Cc2ccc(O)cc2)N2C[C@H](Cc3ccccc3)N(CC3CCCCC3)C2=S)cc1 (stereo not given in full),0,8.9*,x,x,x,4
Fc1ccc(Nc2c(-c3ccco3)nc3ccccn23)cc1,-25,1,1,10,9,x
Cc1cccc2nc(-c3cccc(NC(=O)c4ccc(Cl)cc4)c3)cn12,-4,6.5*,0,44,2,1
Cc1ccc(N(CC(=O)NC(C)c2ccccc2)S(=O)(=O)c2c(C)n[nH]c2C)cc1 (stereo not given),-3,5.6*,0,4,5,0
SMILES,ARNT TACC3 PPI,aDG glyco up,Bfl-1 A1 inh,Mot1-301 SUMO,AI-2 QS mod,aDG glyco conf
O=S(=O)(Nc1cc(Sc2ncn[nH]2)c(O)c2ccccc12)c1ccccc1,x,0,x,x,x,x
CCn1c(C)nc2cc(C(=O)NNC(=S)Nc3ccc(C)cc3)ccc21,3,0,0,-3,20,x
O=C(CN1C(=O)NC2(CCCCCCC2)C1=O)N1CCc2ccccc2C1,1,0,0,-18,9,x
O=C(CSc1nc2ccccc2s1)CSc1nc2ccccc2s1,4,6.8*,0,44,19,-1
Cc1ccc(C)c(N2CCN(CCCNC(=O)Cn3cccc3C(=O)c3ccccc3)CC2)c1,28,10*,0,5,38,3
O=C(COC(=O)COc1ccccc1)Nc1ncc([N+](=O)[O-])s1,x,0,0,8,x,x
Cc1cc(/C=N/NC(=O)c2ccncc2)c(C)n1-c1ccccc1,28,0,2,-3,3,x
Cc1cc(C)n(CCNC(=O)[C@H]2O[C@@H](n3ccc(=O)[nH]c3=O)[C@H](O)[C@@H]2O)n1,x,21*,x,x,x,0
O=C(CSc1nc2c(c(C(F)(F)F)n1)CCc1ccccc1-2)NCc1ccc(F)cc1,3,0,0,1,7,x
CC(NC(=O)c1ccccc1Br)c1ccc2c(c1)CCCC2 (stereo not given),-19,0,0,87,5,x
O=c1c(N2CCOCC2)coc2ccccc12,-10,0,1,3,7,x
COc1cccc(S(=O)(=O)N[C@H]2CC[C@@H](CCn3cc(-c4ccccc4)nn3)O[C@@H]2CO)c1,3,x,x,x,x,x
C[C@@H]1CN([C@H](C)CO)C(=O)c2cc(NC(=O)C3CC3)ccc2O[C@@H]1CN(C)C(=O)Nc1ccc(F)cc1,-4,x,x,x,x,x
O=C(Cn1cnc2c(nnn2Cc2ccc(F)cc2)c1=O)Nc1cccc(F)c1,1,1,1,28,11,x
COc1cc(NC(=S)N2CCN(S(=O)(=O)c3ccc(F)cc3)CC2)cc(OC)c1,-2,14*,0,-21,50,1
CC(C)(C)c1ccc(COC(=O)CN2C(=O)NC3(CCCC3)C2=O)cc1,-7,0,0,8,13,x
NS(=O)(=O)c1ccc(-c2ccc(C=O)o2)cc1,x,0,u,9,5,x
CN1CCN(C(=O)C[C@@H]2CC[C@@H]3[C@@H](COc4ccc(NC(=O)c5cscn5)cc4C(=O)N3C)O2)CC1,3,x,x,x,x,x
COc1cc(N)c2ncsc2c1,14,9.7*,x,x,x,1
CN1CCN(c2ncnc3c2ncn3[C@H]2CN(Cc3ccc(-c4ccccc4)cc3)C[C@@H](CO)O2)CC1,x,9.6*,x,x,x,9.8*
Cc1ccc(C(=O)CSc2n[nH]c(C)n2)cc1,1,0,-1,-4,18,x
COc1cc(O)c2c(c1)OC(c1ccc(O)cc1)CC2=O (stereo not given),-11,13*,0,2,6,2
O=C(C[C@H]1C[C@H]2c3cc(NC(=O)Nc4ccccc4F)ccc3O[C@H]2[C@@H](CO)O1)NC1CCCCC1,-7,x,x,x,x,x
